From PubChem
FUS suppressor: rescues growth of FUS-expressing yeast | S. cerevisiae FUS-expressing, growth rescue, OD600, 24 h | Potency, µM (series often up to 76.6 µM), most hits filed as activators | 390,000 compounds, 0.24% hits;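 note: potency is the fitted concentration of half-maximal effect; plate controls were DMSO vehicle for no effect and reference control for full effect; nearly all actives have a fitted effect of over 55% in size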
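Cultures pregrown in 2.5% raffinose medium are shifted to minimal medium containing 2% galactose to express toxic FUS. Compounds are tested at several concentrations. After 24hr at 30C, growth is quantified at 600 nm absorbance.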
TDP43 rescue: inhibitors of TDP-43 toxicity in yeast; TDP-43 expressing yeast growth rescue, BacTiter-Glo, 24 h; Potency, µM (highest dose often 46.1 µM), inactives show top-dose growth rescue (activation), usual class: activators; 410,000 compounds, 1.8% hits; AID 652104; note: potency is the fitted concentration of half-maximal effect; % of control where 0% means no effect; nearly all actives have a fitted effect of over 50% in size
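Yeast cells expressing TDP-43 under galactose induction are exposed to compounds for 24 hr at 30 deg C. BacTiter-Glo luminescence measures growth, so protective compounds score as activators.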
IDH1 R132H inh: human IDH1 R132H inhibition; IDH1-R132H enzyme, NADPH consumption, diaphorase/resazurin fluorescence; Potency, µM (top dose mostly 76.6 µM), without a hit: at the top dose activity change, negative = inhibition, usual class: inhibitors; 390,000 compounds, 0.093% hits; AID 602179; note: potency is the fitted concentration of half-maximal effect; % is set by controls: 0 for no effect and ±100 for the full control effect; nearly all actives have a fitted effect of over 65% in size
Target sequence (O75874 whole entry R132H, stated change not applied): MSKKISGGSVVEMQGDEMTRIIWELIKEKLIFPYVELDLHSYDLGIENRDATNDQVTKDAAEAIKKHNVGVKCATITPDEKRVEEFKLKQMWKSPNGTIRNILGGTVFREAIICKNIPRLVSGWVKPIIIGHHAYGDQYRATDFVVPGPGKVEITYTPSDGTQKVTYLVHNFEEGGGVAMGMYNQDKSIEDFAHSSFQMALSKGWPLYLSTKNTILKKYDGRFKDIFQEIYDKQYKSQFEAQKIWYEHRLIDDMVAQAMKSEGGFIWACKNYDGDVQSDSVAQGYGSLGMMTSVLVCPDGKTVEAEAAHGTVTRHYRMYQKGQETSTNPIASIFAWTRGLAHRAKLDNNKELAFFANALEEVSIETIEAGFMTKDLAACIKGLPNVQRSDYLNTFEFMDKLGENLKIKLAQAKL
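IDH1-R132H (0.5 ug/mL dispensed) in pH 7.5 Tris buffer was preincubated 30 min with compound, then given a substrate mix of 0.016 mM NADPH and 2 mM alpha-KG for 80 min at room temperature; remaining NADPH was read by diaphorase/resazurin fluorescence.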
aSyn yeast inh: inhibitors of alpha-synuclein toxicity in yeast; Yeast expressing alpha-synuclein, growth rescue, BacTiter-Glo, 24 h; Potency, µM (top dose mostly 46.1 µM), inactives show at the highest dose growth rescue (activation), actives largely listed as activators; 370,000 compounds, 0.14% hits; note: potency is the fitted concentration of half-maximal effect; % of control where 0% means no effect; nearly all actives have a fitted effect of over 65% in size
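Readout is rescue of growth in alpha-synuclein-expressing yeast, so inhibitors of toxicity appear as activators. Growth after 24 hr at 30 deg C in galactose medium is quantified by luminescence.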
LDHA block: blocks human lactate dehydrogenase A; 480,000 compounds, 0.15% hits; activity change, % (values are at about 110 or 230 µM); purified LDHA, NADH/diaphorase-resazurin fluorescence; hits give low values; P00338; in the data active = activity change below about -30%; inconclusive = mostly about -25% to -30%;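 note: plate controls were DMSO wells for no effect and wells without enzyme for full effect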
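Remaining NADH was detected by diaphorase (0.133 mg/mL) converting 37 µM resazurin to fluorescent resorufin, read at 0 and 20 minutes. The preceding 5-minute room-temperature reaction used 2 nM LDHA, 0.2 mM sodium pyruvate and 0.06 mM NADH at pH 7.4.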
Abeta rescue: compounds reversing amyloid beta toxicity in yeast; yeast expressing A-beta42, growth rescue, OD600, 48 h; response scale: 0% DMSO, 100% iron-clioquinol control; Potency, µM (doses to about 46.1 µM), actives largely listed as activators; 410,000 compounds, 0.063% hits; note: potency is the fitted concentration of half-maximal effect; nearly all actives have a fitted effect of over 55% in size
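Growth rescue measured by 600 nm absorbance after 48 h yeast culture at 30 C with compound. Values normalized between DMSO and an equimolar ferric chloride plus clioquinol control.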
* = called active by the depositor; i = inactive; u = inconclusive; x = not tested or not shown; [ ] = remark or other dose. Shown are actives, neighbours in structure and some others; about 2% of the full set was active somewhere. Unless noted, calls come from the whole dose curve; as a rule, active = well fitted curve in the direction sought with a large enough effect; inconclusive = small, poorly fitted or top-dose-only effect, or another doubt; inactive = no such curve, though single readings can be large; an effect the other way counts as inactive or inconclusive.

SMILES	FUS suppressor	TDP43 rescue	IDH1 R132H inh	aSyn yeast inh	LDHA block	Abeta rescue
NC(=S)N/N=C/c1ccccc1Cl	x	x	x	x	2.1	x
CCN(CCO)c1nc(SC)nc2c1sc1nc(-c3ccco3)c3c(c12)CCC3	x	10µM*	-2.0%	8.5%	-3.7	i
CSC1=N/C(=C\c2ccc(-c3cccc(Cl)c3)o2)C(=O)S1	x	x	x	x	0.6	x
C=CCOc1c(Cl)cc(/C=N/O)cc1OC	i	-3.7%	7.1%	-6.1%	4.6	i
COc1ccc(-c2cc(-c3ccccc3)c(C#N)c(S(C)=O)n2)cc1 (stereo not given)	i	17.8µM*	-5.7%	5.9%	-1.9	i
O=c1[nH]c(Sc2ccc([N+](=O)[O-])cc2[N+](=O)[O-])nc2ccccc12	i	12.6µM*	0.0%	-16.2%	-6.6	i
CC(C)Cc1nc(NCCN)c(C#N)c2c1CCCC2	x	x	x	x	1.0	x
COc1ccc2oc(C)c(C(=O)c3ccc([N+](=O)[O-])cc3)c2c1	x	22.4µM*	12.1%	8.0%	-6.2	i
Cc1ccc(NC(=O)C(=O)NNC(=O)c2cccs2)cc1	i	2.8%	-8.8%	-4.6%	-1.1	i
Cc1ncoc1C(=O)N1CCCC(C(=O)c2ccc(-c3ccccc3)c(F)c2)C1 (stereo not given)	u	22.4µM*	3.0%	-39.9%	-9.4	i
COc1ccc(N(C(=O)c2ccco2)C(C(=O)NC2CCCC2)c2ccc(N(C)C)cc2)cc1 (stereo not given)	i	-5.9%	-1.6%	-1.8%	3.3	i
CCOC(=O)c1ccccc1NC(=O)CSc1ncc(C(=O)OCC)c(N)n1	i	-12.2%	-0.7%	-5.2%	-0.3	i
Cc1ccc(NC(=O)Cc2ccc(Cl)cc2)nc1	i	11.9%	-2.5%	2.3%	-10.6	i
COc1ccccc1OC(C(=O)NC1CC1)c1ccccc1 (stereo not given)	x	x	x	x	-30.3*	x
COc1ccc(-c2csc(C(NC(C)=O)c3ccc(F)c(F)c3)n2)cn1 (stereo not given)	i	35.5µM*	x	11.5%	-4.8	i
Cc1cccc(C)c1N1C(=O)c2cccc([N+](=O)[O-])c2C1=O	x	u	2.7%	1.5%	11.5	i
Cc1ccc(Nc2ncc(C(=O)N3CCN(c4cccc(Cl)c4)CC3)c3ccccc23)cc1Cl	u	15.8µM*	-2.9%	x	-12.4	i
CCN(Cc1ccc(Cl)s1)C(=O)c1cccc(OCc2c(C)noc2C)c1	x	35.5µM*	2.6%	-1.3%	2.2	i
COc1ccc(NCC(O)COc2ccc(C(C)(C)C)cc2)cc1 (stereo not given)	i	15.8µM*	9.4%	24.2%	-0.7	u
O=C(O)Cc1ccc(Oc2ncc(C(F)(F)F)cc2Cl)cc1	i	12.6µM*	0.0%	1.7%	-1.8	i
Cc1ccc(-c2nc3cnccn3c2Nc2ccccc2)o1	i	35.5µM*	-7.5%	20µM*	-2.3	i
CN(CC(=O)NC(=O)NCc1ccccc1)Cc1ccccc1	x	x	x	x	6.5	x
O=C(O/N=C1\CCCc2ccccc21)c1cccs1	i	8.91µM*	6.1%	-12.6%	-13.3	i
O=C(COC(=O)CCCOc1ccc(Cl)cc1Cl)NCc1ccc(F)cc1	i	15.8µM*	4.4%	5.4%	1.3	u
COc1ccc(-c2ccc(=O)n(CCNC(=O)Cc3ccc(Cl)cc3)n2)cc1	x	x	x	x	4.8	x
SMILES	FUS suppressor	TDP43 rescue	IDH1 R132H inh	aSyn yeast inh	LDHA block	Abeta rescue
O=[N+]([O-])c1ccc2nc(C(F)(F)F)[nH]c2c1	x	x	x	x	-0.8	x
Cc1ccc(C2=CC(=O)C[C@H](c3ccc4c(c3)OCO4)C2)cc1	i	12.6µM*	-12.4%	8.3%	-12.2	i
Cc1cc(Cl)ccc1OCCCc1n[nH]c(=S)n1Cc1ccco1	x	x	x	x	9.6	x
CCNC(=O)C1(NC(=O)Cc2coc(-c3ccccc3)n2)CCCCC1	x	x	x	x	0.3	x
COc1c(OC(C)=O)ccc(/C=C/c2ccc3cccc(OC)c3n2)c1[N+](=O)[O-]	u	3.6%	u	-10.4%	0.8	i
CCOc1cc(N2CCOCC2)c(OCC)cc1NC(=O)COC(=O)CCOc1ccc(C(C)(C)C)cc1	i	22.4µM*	5.0%	22.2%	7.9	i
CCOC(=O)C1=NN(C(=O)c2ccc(C)cc2)C(O)(c2ccc(Cl)cc2)C1 (stereo not given)	u	12.6µM*	1.2%	u	-1.2	i
Cc1ccc(C2C(C#N)=C(N)OC3=C2C(=O)CC(C)(C)C3)cc1 (stereo not given)	x	x	x	x	-5.4	x
CCN(CC)S(=O)(=O)c1ccc(-c2nc(C#N)c(NC3CC3)o2)cc1	x	x	x	x	-9.3	x
Cc1ccccc1OCC(=O)Nc1nc(-c2ccncc2)cs1	x	27.3%	8.7%	-2.7%	-4.0	i
Cn1c(=O)c2c(ncn2CCC(=O)Nc2ccccc2)n(C)c1=O	x	x	x	x	0.9	x
COc1ccc(-c2oc3cc(OC)c(O)c(OC)c3c(=O)c2OC)cc1O	i	22.4µM*	-22.3%	-0.6%	1.7	i
COc1ccc(CC(=O)O/N=C(\N)c2ccc(C)cc2)cc1	i	7.94µM*	4.6%	3.7%	2.2	i
Cc1nc(Sc2nnnn2-c2ccccc2)c(C#N)c(C)c1C	i	17.8µM*	0.9%	0.1%	-7.4	i
O=C(O)c1ccc(-c2ccc(CO)o2)cc1	x	x	x	x	-3.1	x
Cn1c(=O)c2[nH]c(-c3ccccc3Cl)nc2n(C)c1=O	x	x	x	x	17.6	x
CCCCCCOc1ccc(/C=C/C(=O)Nc2sc3c(c2C(=O)OC)CCC3)cc1OC	i	17.8µM*	2.2%	x	-7.9	i
C=CCSC1=N/C(=C\c2ccc3c(c2)OCO3)C(=O)S1	i	-10.9%	0.9%	5.8%	-0.3	i
CCCCN(CCCC)S(=O)(=O)c1ccc(NC(=O)c2cccs2)cc1	2µM*	-29.2%	4.2%	-2.5%	4.5	i
COc1ccc(OCC(=O)NCc2ccc(Cl)cc2)cc1	i	27.9%	-0.9%	19.9%	-1.5	i
O=C(c1ccccc1)c1coc2c1C(=O)c1ccccc1C2=O	i	u	-6.2%	-28.2%	16.9	i
CC(Oc1ccccc1)C(=O)Nc1nnc(S(=O)(=O)N2CCCCCC2)s1 (stereo not given)	i	20µM*	-7.8%	-21.4%	-3.9	i
CC(=O)c1cnc(SCc2ccc(Cl)cc2)nc1C	i	u	0.3%	22.3%	-0.7	i
